# Results with a measured potency or affinity are listed apart.
# Tested on: Klebsiella pneumoniae
# Conditions: Concentration 32 ug.mL-1; ASSAY_TEST Inhibition of Bacterial Growth; detection method Absorption (OD600); MEDIA CAMHB; plate type 384well; NBS; CORNING #3640; time 18 hr
row,Structure (SMILES),Inhibition
1,CC(C)CCc1sc(NC(=O)c2cc(NC(=O)c3cc(NC(=O)CCC(=O)O)cn3C)cn2C)nc1C(=O)NCCCN(C)C.O=C(O)C(F)(F)F,2.15%
2,CCOC(=O)c1cc(NC(=O)c2cc(NC(=O)c3sc(N)nc3C(F)(F)F)cn2C)cn1C,7.86%
3,COc1cccc(C(=N)Nc2cc(C(=O)Nc3cc(C(=O)Nc4cn(CCCN(C)C)cn4)n(C)c3)n(C)c2)c1.O=C(O)C(F)(F)F.O=C(O)C(F)(F)F,25.01%
4,Cn1cc(NC(=O)c2cc(NC(=O)c3sc(N)nc3C(F)(F)F)cn2C)cc1C(=O)NCCN1CCOCC1.O=C(O)C(F)(F)F,-3.11%
5,Cc1ccc(S(=O)(=O)NCCc2cn(Cc3cnc(C)nc3N)nn2)cc1,1.07%
6,CC(C)CCn1cc(NC(=O)c2cc(NC(=O)c3cc(NC(=N)c4ccccc4)cn3C)cn2C)cc1C(=O)NCCCN(C)C.O=C(O)C(F)(F)F.O=C(O)C(F)(F)F,2.69%
7,CN(C)CCCNC(=O)c1cc(NC(=O)c2cc(NC(=O)c3cc(NC(=N)c4ccccc4)cn3C)cn2C)cn1C.O=C(O)C(F)(F)F.O=C(O)C(F)(F)F,1.31%
8,COC(=O)c1ccc(C(=O)Nc2cc(C(=O)Nc3cc(C(=O)NCCC(=N)N)n(C)c3)n(C)c2)cc1.O=C(O)C(F)(F)F,7.16%
9,Cc1ncc(Cn2cc(CCCCO)nn2)c(N)n1,1.98%
10,CN(C)CCCNC(=O)c1cc(NC(=O)c2cc(NC(=O)c3cc4ccccc4cn3)cn2C)cn1C.O=C(O)C(F)(F)F,12.4%
11,COc1cccc(/C=C/c2ccc(C(=O)Nc3cc(C(=O)Nc4cc(C(=O)NCCN(C)C)n(C)c4)n(C)c3)cc2)c1.O=C(O)C(F)(F)F,26.76%
12,CCOC(=O)c1cc(NC(=O)c2cc(NC(=O)c3nc(N)sc3C(C)C)cn2C)cn1C,11.43%
13,COc1cccc(C(=O)Nc2cc(C(=O)Nc3cc(C(=O)Nc4cn(CCCN(C)C)cn4)n(C)c3)n(C)c2)c1.O=C(O)C(F)(F)F,3.02%
14,COc1ccc(/C=C(/C(=O)Nc2cc(C(=O)Nc3cc(C(=O)NCCCN(C)C)n(C)c3)n(C)c2)c2ccc(OC)cc2)cc1.O=C(O)C(F)(F)F,4.2%
15,COC(=O)CCC(=O)Nc1cc(C(=O)Nc2cc(C(=O)NCCC(=N)N)n(C)c2)n(C)c1.O=C(O)C(F)(F)F,5.44%
16,COC(=O)c1ccc(C(=O)Nc2cc(C(=O)Nc3cc(C(=O)NCCN4CCOCC4)n(C)c3)n(C)c2)cc1.O=C(O)C(F)(F)F,8.44%
17,Cc1ncc(CNc2ccc(C(C)(C)C)cc2)c(N)n1,2.67%
18,Cc1ncc(CNc2ccc(C(F)(F)F)cc2)c(N)n1,1.98%
19,Cc1ncc(Cn2cc(CCCN)nn2)c(N)n1.Cl,-8.29%
20,CC(C)c1sc(NC(=O)c2cc(NC(=O)c3cc(NC(=O)c4cnc(Cl)c(Cl)c4)cn3C)cn2C)nc1C(=O)NCCCN(C)C.O=C(O)C(F)(F)F,-2.83%
21,CCOC(=O)c1cc(NC(=O)c2cc(NC(=O)c3nc(N)sc3CCC(C)C)cn2C)cn1C,9.93%
22,Cc1ncc(CNc2ccc(F)cc2)c(N)n1,12.64%
23,COCCOC1CCN(C(=O)c2cc(NC(=O)c3cc(NC(=O)c4ccc(/C=C/c5ccc(OC)cc5)cc4)cn3C)cn2C)CC1.O=S(=O)(O)O,1.91%
24,CC(=O)Nc1cc(C(=O)Nc2cc(C(=O)Nc3cc(C(=O)NCCCN(C)C)n(C)c3)n(C)c2)n(C)c1.O=C(O)C(F)(F)F,11.92%
25,CC(C)CCc1sc(NC(=O)c2cc(NC(=O)c3ccc(/C=C/c4cc5ccccc5nc4On4nnc5ccccc54)cc3)cn2C)nc1C(=O)NCCN1CCOCC1.O=C(O)C(F)(F)F,-11.86%
26,CC(C)c1sc(N)nc1C(=O)Nc1cc(C(=O)NCCN2CCOCC2)n(C)c1.O=C(O)C(F)(F)F,8.18%
27,COCCOC1CCN(C(=O)c2cc(NC(=O)c3cc(NC(=O)c4ccc(/C=C/c5cnc6ccccc6c5)cc4)cn3C)cn2C)CC1,10.84%
28,COc1ccc(CC(=O)Nc2cc(C(=O)Nc3cc(C(=O)Nc4cn(CCCN(C)C)cn4)n(C)c3)n(C)c2)cc1.O=C(O)C(F)(F)F,2.03%
29,Cc1ncc(Cn2cc(CCC(=O)O)nn2)c(N)n1.O=C(O)C(F)(F)F,-1.46%
30,Cc1ncc(CO)c(N)n1,-2.19%

# Tested on: Candida albicans
# Conditions: 32 ug/mL
row,Structure (SMILES),Inhibition
1,CC(C)CCc1sc(NC(=O)c2cc(NC(=O)c3cc(NC(=O)CCC(=O)O)cn3C)cn2C)nc1C(=O)NCCCN(C)C.O=C(O)C(F)(F)F,2.8%
2,CCOC(=O)c1cc(NC(=O)c2cc(NC(=O)c3sc(N)nc3C(F)(F)F)cn2C)cn1C,4.58%
3,COc1cccc(C(=N)Nc2cc(C(=O)Nc3cc(C(=O)Nc4cn(CCCN(C)C)cn4)n(C)c3)n(C)c2)c1.O=C(O)C(F)(F)F.O=C(O)C(F)(F)F,0.2%
4,Cn1cc(NC(=O)c2cc(NC(=O)c3sc(N)nc3C(F)(F)F)cn2C)cc1C(=O)NCCN1CCOCC1.O=C(O)C(F)(F)F,1.1%
5,Cc1ccc(S(=O)(=O)NCCc2cn(Cc3cnc(C)nc3N)nn2)cc1,3.05%
6,CC(C)CCn1cc(NC(=O)c2cc(NC(=O)c3cc(NC(=N)c4ccccc4)cn3C)cn2C)cc1C(=O)NCCCN(C)C.O=C(O)C(F)(F)F.O=C(O)C(F)(F)F,0.79%
7,CN(C)CCCNC(=O)c1cc(NC(=O)c2cc(NC(=O)c3cc(NC(=N)c4ccccc4)cn3C)cn2C)cn1C.O=C(O)C(F)(F)F.O=C(O)C(F)(F)F,0.01%
8,COC(=O)c1ccc(C(=O)Nc2cc(C(=O)Nc3cc(C(=O)NCCC(=N)N)n(C)c3)n(C)c2)cc1.O=C(O)C(F)(F)F,5.42%
9,Cc1ncc(Cn2cc(CCCCO)nn2)c(N)n1,2.99%
10,CN(C)CCCNC(=O)c1cc(NC(=O)c2cc(NC(=O)c3cc4ccccc4cn3)cn2C)cn1C.O=C(O)C(F)(F)F,3.58%
11,COc1cccc(/C=C/c2ccc(C(=O)Nc3cc(C(=O)Nc4cc(C(=O)NCCN(C)C)n(C)c4)n(C)c3)cc2)c1.O=C(O)C(F)(F)F,28.1%
12,CCOC(=O)c1cc(NC(=O)c2cc(NC(=O)c3nc(N)sc3C(C)C)cn2C)cn1C,4.33%
13,COc1cccc(C(=O)Nc2cc(C(=O)Nc3cc(C(=O)Nc4cn(CCCN(C)C)cn4)n(C)c3)n(C)c2)c1.O=C(O)C(F)(F)F,3.2%
14,COc1ccc(/C=C(/C(=O)Nc2cc(C(=O)Nc3cc(C(=O)NCCCN(C)C)n(C)c3)n(C)c2)c2ccc(OC)cc2)cc1.O=C(O)C(F)(F)F,1.83%
15,COC(=O)CCC(=O)Nc1cc(C(=O)Nc2cc(C(=O)NCCC(=N)N)n(C)c2)n(C)c1.O=C(O)C(F)(F)F,2.68%
16,COC(=O)c1ccc(C(=O)Nc2cc(C(=O)Nc3cc(C(=O)NCCN4CCOCC4)n(C)c3)n(C)c2)cc1.O=C(O)C(F)(F)F,7.27%
17,Cc1ncc(CNc2ccc(C(C)(C)C)cc2)c(N)n1,-0.83%
18,Cc1ncc(CNc2ccc(C(F)(F)F)cc2)c(N)n1,0.52%
19,Cc1ncc(Cn2cc(CCCN)nn2)c(N)n1.Cl,3.42%
20,CC(C)c1sc(NC(=O)c2cc(NC(=O)c3cc(NC(=O)c4cnc(Cl)c(Cl)c4)cn3C)cn2C)nc1C(=O)NCCCN(C)C.O=C(O)C(F)(F)F,7.37%
21,CCOC(=O)c1cc(NC(=O)c2cc(NC(=O)c3nc(N)sc3CCC(C)C)cn2C)cn1C,2.98%
22,Cc1ncc(CNc2ccc(F)cc2)c(N)n1,4.55%
23,COCCOC1CCN(C(=O)c2cc(NC(=O)c3cc(NC(=O)c4ccc(/C=C/c5ccc(OC)cc5)cc4)cn3C)cn2C)CC1.O=S(=O)(O)O,3.1%
24,CC(=O)Nc1cc(C(=O)Nc2cc(C(=O)Nc3cc(C(=O)NCCCN(C)C)n(C)c3)n(C)c2)n(C)c1.O=C(O)C(F)(F)F,0.65%
25,CC(C)CCc1sc(NC(=O)c2cc(NC(=O)c3ccc(/C=C/c4cc5ccccc5nc4On4nnc5ccccc54)cc3)cn2C)nc1C(=O)NCCN1CCOCC1.O=C(O)C(F)(F)F,12.3%
26,CC(C)c1sc(N)nc1C(=O)Nc1cc(C(=O)NCCN2CCOCC2)n(C)c1.O=C(O)C(F)(F)F,3.26%
27,COCCOC1CCN(C(=O)c2cc(NC(=O)c3cc(NC(=O)c4ccc(/C=C/c5cnc6ccccc6c5)cc4)cn3C)cn2C)CC1,3.83%
28,COc1ccc(CC(=O)Nc2cc(C(=O)Nc3cc(C(=O)Nc4cn(CCCN(C)C)cn4)n(C)c3)n(C)c2)cc1.O=C(O)C(F)(F)F,1.27%
29,Cc1ncc(Cn2cc(CCC(=O)O)nn2)c(N)n1.O=C(O)C(F)(F)F,2.33%
30,Cc1ncc(CO)c(N)n1,-0.12%

# Reference: ChEMBL document CHEMBL4513139, “CO-ADD screening of University of Strathclyde (UK) compounds”
